Compounds without any hit were thinned out: in the full panel of roughly 83,000, 20% have a hit.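 Compound tested at a single concentration for 48 hours in 96-well plates; a percent growth value below 10 was scored as active.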 Unmarked numbers belong to inactive results. Calls of active or inactive are those of the source.
The compounds below were run on MCF7 breast (assay: NCI-60 one-dose screen, 48 h (100 = growth as untreated, 0 = no growth, -100 = all killed)). Conditions: 10 µM unless noted.

Compound | growth
O=C(CCCCCCCCC(=O)Nc1cccc(C2=NCCN2)c1)Nc1cccc(C2=NCCN2)c1 | 49.9%
C[C@]12CC[C@@H]3c4ccc(O)cc4CC[C@H]3[C@@H]1C[C@H](O)C2 | 61%
CCCCCCCCCCCCCC1=NCC[N+]1(CCO)Cc1ccccc1 (configuration not stated) | -84.8% (active)
O=C1[C@@H](OS(=O)(=O)CC(F)(F)F)[C@H](c2ccc(F)cn2)N1c1cc2c3ccccc3ccc2c2ccccc12 | 64%
Cc1cc(O)cc(O)c1N=NC1=NCCS1 | 86.5%
CCN(CC)CC#CCOC(=O)[C@]1(C)CCC[C@]2(C)[C@H]3C[C@H]4C(C(C)C)=C[C@]3(CC[C@H]21)[C@@H]1C(=O)CCC(=O)[C@@H]14 | 25.1%
CC(=O)OCC1OC(OC2C(COC(C)=O)OC(OCCC[S-])C(OC(C)=O)C2OC(C)=O)C(OC(C)=O)C(OC(C)=O)C1OC(C)=O.[Au+].c1ccc(CN2[CH-]N(Cc3ccccc3)C(c3ccccc3)=C2c2ccccc2)cc1 (configuration not stated) | 7.42% (active)
COc1cc(-c2cn(-c3ccc(Cl)c(Cl)c3)c(=O)[nH]2)cc(OC)c1OC | 87.7%
NC(=O)c1ccc2nc3c(n2c1)C(=O)C(=O)c1ccccc1-3 | -55.5% (active)
Nc1c(C(=O)Nc2ccccn2)sc2nc3c(cc12)CCCCCC3 | 15.6%
COc1cccc(NC(=O)Nc2ccc(Oc3ncnc4[nH]c(C)c(C)c34)cc2)c1 | 40.9%
CC(=O)Oc1c2c(nc3c1c1ccccc1n3Cc1ccccc1)-c1ccccc1C2 | 51.1%
CCOC(=O)C(=Cc1c(-c2ccccc2)[nH]c2ccccc12)C(=O)OCC | 41.6%
CCOC(=O)c1c(C)nc2c(c1N)/C(=C/c1cccs1)C(=O)N2c1ccc(OC)cc1 | 25%
Cc1ccccc1NC(=O)c1sc2nc(C)c(C(C)O)cc2c1N (configuration not stated) | 21%
C#CCN1C(=O)c2ccccc2N(CC#C)C12CCN(Cc1cn(CC(=O)Nc3ccccc3C(N)=O)nn1)CC2 | 83.8%
O=c1nc(-c2ccccc2)c2cc(-c3ccc(N4CCCC4)nc3)ccc2[nH]1 | 35.4%
CC(=O)ON1CCCC(P(=O)(OCOC(=O)C(C)(C)C)OCOC(=O)C(C)(C)C)C1=O (configuration not stated) | -1.76% (active)
O=S(=O)(O)c1ccc(N=NSc2ccc3ccccc3c2)cc1 | 98.9%

Compound | growth
Cc1cccc(C)c1NCc1nnc(-c2ccco2)o1 | 87.1%
CC1(C)Cc2c(Br)c(Br)c(Br)c(OCC(O)CN3CCOCC3)c2O1 (configuration not stated) | 114%
S=c1ssnc1-c1cc2ccccc2o1 | 65.5%
CCCCCCCc1n(Cc2ccc3ccccc3c2)c2ccccc2[n+]1Cc1ccc2ccccc2c1 | -64.7% (active)
Oc1c(CCl)cc(Cl)cc1Cc1cc(Cl)cc(Cc2cc(Cl)cc(CCl)c2O)c1O | 8.55% (active)
Cc1cnc(SCc2ccc(Cl)cc2Cl)nc1Nc1ccc(Cl)c(Cl)c1 | 85.4%
O=C(C[n+]1cccc2cc(Cl)ccc21)c1ccc2c(c1)CCCC2 | 4.57% (active)
COc1ccc(/C=C(/C(=O)N2CCN(Cc3ccccc3)CC2)c2cc(OC)c(OC)c(OC)c2)cc1O | 20.9%
NC(=O)CN1C(=O)c2ccccc2C1=O | 95.3%
O=C(Nc1nc2ccc(C(F)(F)F)cc2s1)c1cc(Cl)ccc1O | -1.08% (active)
C[C@@H]1C(=O)[C@@H]2C[C@@H](O)[C@@H](O)C[C@]2(C)[C@H]2CC[C@@]3(C)C(=C12)CC[C@@H]3[C@@](C)(O)[C@H](O)CCC(C)(C)O | 104%
O=c1[nH]c(-c2cccc(F)c2)cc2cc(F)ccc12 | 13.6%
COCCOC(=O)COc1ccc(OC)cc1 | 97.3%
C=C(C)[C@@H]1CC[C@]2(C(=O)N3CCN(C)CC3)CC[C@]3(C)[C@H](CC[C@@H]4[C@@]5(C)C/C(=C/c6ccco6)C(=O)C(C)(C)[C@@H]5CC[C@]43C)[C@@H]12 | 36.1%
N#CCNc1ccc(C(=O)O)cc1 | 98.9%
OCCNc1nc(NCCO)nc(Nc2ccc(C3=NN(c4cc(Cl)cc(Cl)c4)C(c4ccc(Cl)cc4)C3)cc2)n1 (configuration not stated) | 3.94% (active)
C=C1C(=O)O[C@H]2[C@H]1CC/C(COC(=O)NCc1nc3ccccc3[nH]1)=C\CC[C@@]1(C)O[C@@H]21 | 36.5%
Cc1cccc(C)c1NCc1nnc(-c2ccc(O)cc2)o1 | 90.6%

From PubChem BioAssay (NCI)
